Shown are actives, neighbours in structure and some others; about 1.9% of the full set was active somewhere.
PABP1 MLLE inh: inhibitors of PABP1 MLLE–PAM2 peptide binding, primary screen, biochemical, fluorescence polarization, FITC-PAM2, GST-MLLE; Polyadenylate-binding protein 1 (Homo sapiens), P11940; inhibition, % at 20 µM; actives 0.36% (n = 360,000); AID 588489, 2011; in the data active means inhibition above about 35%, passing the limit was not always enough;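 further: plate controls were DMSO wells with GST-MLLE for no effect and wells lacking GST-MLLE protein for full effect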
GRK2 aptamer HTS: compounds blocking aptamer binding on GRK2 – biochemical, human GRK2, bead flow cytometry, HTS, primary screen | Beta-adrenergic receptor kinase 1 (Homo sapiens), P25098 | AID 488847, 2010 | FAM-aptamer displacement from GRK2 | actives 0.59% (n = 330,000) | inhibition of aptamer binding, % at 10 µM;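 active means inhibition of aptamer binding above 40%, roughly 3 SD of noise, on plates passing a quality check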;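 further: median bead fluorescence of bound FAM aptamer so fluorescent compounds give negative values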
Target sequence (P25098 whole entry, looked up): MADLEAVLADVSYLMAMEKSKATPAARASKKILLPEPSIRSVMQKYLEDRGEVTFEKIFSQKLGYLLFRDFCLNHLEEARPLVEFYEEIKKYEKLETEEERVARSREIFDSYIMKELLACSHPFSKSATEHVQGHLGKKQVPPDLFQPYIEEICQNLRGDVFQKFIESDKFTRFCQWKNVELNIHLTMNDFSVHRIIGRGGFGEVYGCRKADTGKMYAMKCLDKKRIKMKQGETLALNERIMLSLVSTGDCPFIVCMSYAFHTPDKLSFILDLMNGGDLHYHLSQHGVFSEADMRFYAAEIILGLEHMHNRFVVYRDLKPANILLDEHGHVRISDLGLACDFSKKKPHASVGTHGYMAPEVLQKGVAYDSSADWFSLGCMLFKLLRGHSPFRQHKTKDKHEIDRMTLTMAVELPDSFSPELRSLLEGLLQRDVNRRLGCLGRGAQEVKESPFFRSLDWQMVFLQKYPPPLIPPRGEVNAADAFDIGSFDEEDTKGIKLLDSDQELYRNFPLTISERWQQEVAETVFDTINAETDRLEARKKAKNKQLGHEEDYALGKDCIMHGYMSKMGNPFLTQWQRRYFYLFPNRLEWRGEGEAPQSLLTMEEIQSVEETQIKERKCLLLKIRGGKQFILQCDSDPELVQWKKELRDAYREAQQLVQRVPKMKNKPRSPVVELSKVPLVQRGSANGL
eIF4H inh: human eIF4H binding inhibitors, primary screen, translation initiation inhibitor project, biochemical, uHTS, fluorescence polarization | AID 2012, 2009 | actives 0.94% (n = 290,000) | eIF4H fluorescence polarization binding assay | Eukaryotic translation initiation factor 4H (Homo sapiens), Q15056 | inhibition, % at 35 µM;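 further: calls also rest on retests at 20 µM and on dose response follow-up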
PERK inh: block of dimerizer-induced PERK translation repression, primary screen, PERK inhibitor project, CHO PERK-DD cells, SEAP luminescence, HTS. inhibition, % at 5.6 µM. AID 1416, 2008. CHO PERK-DD fusion, SEAP luminescence translation reporter. actives 0.17% (n = 220,000);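 active means inhibition above the mean inhibition of all tested compounds plus 3 SD, set separately per screening campaign, cut at about 2.9% in these data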;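 further: PERK kinase domain activated by AP20187 dimerizer at 100 nM; 0% = DMSO with dimerizer and 100% = rapamycin at 8.4 µM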
PABP polyA inh: PABP poly(A) RNA binding inhibitors, primary screen, biochemical, fluorescence polarization, uHTS | Polyadenylate-binding protein 1 (Homo sapiens), P11940 | inhibition, % at 35 µM | actives 1% (n = 290,000);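 further: calls also rest on retests at 20 µM and on dose response follow-up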
An asterisk follows results filed as active. Unless noted, how the calls were made is not given here.

Results for N#Cc1ccsc1NC(=O)CN1CCN(c2ccc(O)cc2)CC1 ?
PABP1 MLLE inh: -21; GRK2 aptamer HTS: 0; eIF4H inh: 98*; PERK inh: 1; PABP polyA inh: 2

Results for COc1ccc(CCC(=O)OCC(=O)Nc2sccc2C(N)=O)cc1 ?
PABP1 MLLE inh: 0; GRK2 aptamer HTS: 0

What do the screens show for `O=c1[nH]c(=S)[nH]cc1Oc1ccc(Cl)cc1Cl`?
PABP1 MLLE inh: 46*; eIF4H inh: 10; PERK inh: 0; PABP polyA inh: 10

How did O=C1C(Cl)=C(NCCc2ccccc2)C(=O)c2ccccc21 do in these assays?
PABP1 MLLE inh: 40*

How did Cc1nc(NC(N)=S)sc1C(=O)Nc1ccccc1 do in these assays?
PABP1 MLLE inh: 41*; GRK2 aptamer HTS: 1; eIF4H inh: 1; PERK inh: 1; PABP polyA inh: -2

Results for Cc1cc(C)cc(NC(=O)CCN2CCCC2)c1 ?
PABP1 MLLE inh: -19; GRK2 aptamer HTS: 0; eIF4H inh: -12; PERK inh: 0; PABP polyA inh: 71*

What do the screens show for `CCC(=O)c1ccc(OCc2ccc(C(=O)OC)cc2)c(OC)c1`?
PABP1 MLLE inh: 1; GRK2 aptamer HTS: 0; eIF4H inh: -2; PERK inh: 1; PABP polyA inh: -4

How did COc1ccc(CN(CC(=O)NCc2ccccc2)C(=O)c2csnn2)cc1 do in these assays?
PABP1 MLLE inh: 7; GRK2 aptamer HTS: 2; eIF4H inh: 1; PERK inh: 0; PABP polyA inh: -7

Results for Cc1cc(O)c(CN(C)C)c2c1C(=O)/C(=C/c1ccco1)O2 ?
PABP1 MLLE inh: 22; GRK2 aptamer HTS: 5; eIF4H inh: 94*; PABP polyA inh: 71*

Results for Cc1occc1-c1nnc(SCC(=O)c2cc3ccccc3oc2=O)o1 ?
PABP1 MLLE inh: 15; GRK2 aptamer HTS: 0; eIF4H inh: 60*; PERK inh: 0; PABP polyA inh: 34

How did CCCCOP(=O)(OCCCC)C(Nc1ccccc1)c1ccc2c(c1)OCO2 (stereo not given) do in these assays?
PABP1 MLLE inh: 4; GRK2 aptamer HTS: 0; eIF4H inh: active; PERK inh: 0; PABP polyA inh: 80*

How did COC(=O)Cc1ccc(NC(=O)c2ccc(NC(=O)c3ccco3)cc2)cc1 do in these assays?
PABP1 MLLE inh: 14; GRK2 aptamer HTS: 1; eIF4H inh: -8; PERK inh: -1; PABP polyA inh: -10

What do the screens show for `COC(=O)c1ccsc1NC(=O)CCS(=O)(=O)c1ccccc1`?
PABP1 MLLE inh: 6; GRK2 aptamer HTS: 3; eIF4H inh: -4; PABP polyA inh: 3

Results for O=c1c([N+](=O)[O-])cc(C(F)(F)F)cn1Cc1c(Cl)cccc1Cl ?
PABP1 MLLE inh: 0; GRK2 aptamer HTS: 4; eIF4H inh: 5; PERK inh: 3.3*; PABP polyA inh: 4

How did CCCN1CCN(S(=O)(=O)c2cn(C)nc2C)CC1 do in these assays?
PABP1 MLLE inh: 36; GRK2 aptamer HTS: 0; eIF4H inh: 69; PABP polyA inh: 38*

What do the screens show for `N#CC1=C(N)Oc2cc(N)ccc2C1c1ccc(F)cc1` (stereo not given)?
PABP1 MLLE inh: -18; GRK2 aptamer HTS: 1; eIF4H inh: 2; PERK inh: 0; PABP polyA inh: 10

Results for C/C(=N\NC1=N[C@H]2CS(=O)(=O)C[C@H]2S1)c1ccccc1 ?
PABP1 MLLE inh: 7; GRK2 aptamer HTS: 0; eIF4H inh: 2; PERK inh: 3.3*; PABP polyA inh: 3

What do the screens show for `COc1ccc(NC(=O)C2Cc3ccccc3CN2C(=O)c2ccccc2)cn1` (stereo not given)?
PABP1 MLLE inh: 71*; GRK2 aptamer HTS: 0; eIF4H inh: inconclusive; PERK inh: 0; PABP polyA inh: inconclusive

Results for Cc1ccc(NC(=O)CN2C(=O)S/C(=C/c3ccc(-c4cccc(C(=O)O)c4)o3)C2=O)cc1 ?
PABP1 MLLE inh: -18; eIF4H inh: 57; PERK inh: 0; PABP polyA inh: 35*

What do the screens show for `O=C1NC2=C(C(=O)CCC2)C(c2ccccc2[N+](=O)[O-])N1` (stereo not given)?
PABP1 MLLE inh: 41*; GRK2 aptamer HTS: 0; eIF4H inh: 107*; PABP polyA inh: 98*

What do the screens show for `C=CCn1c(O)c(CN2CCN(Cc3ccccc3)CC2)c(C)c(C#N)c1=O`?
PABP1 MLLE inh: 64; GRK2 aptamer HTS: 6; eIF4H inh: 126*; PERK inh: 0; PABP polyA inh: 120

Results for Cc1sc2nc(SCC(=O)NCc3ccco3)n(CCc3ccccc3)c(=O)c2c1C ?
PABP1 MLLE inh: -3; GRK2 aptamer HTS: 3; eIF4H inh: 5; PERK inh: -1; PABP polyA inh: 5

How did Cc1ccccc1C(=O)N1CCN(c2ccccn2)CC1 do in these assays?
PABP1 MLLE inh: 2; GRK2 aptamer HTS: 45*; eIF4H inh: 8; PERK inh: 1; PABP polyA inh: 10

What do the screens show for `CCOC(=O)C1CCCN(C(=O)c2ccccc2SCCOC)C1` (stereo not given)?
PABP1 MLLE inh: 40*; GRK2 aptamer HTS: 0; eIF4H inh: 8; PERK inh: 0; PABP polyA inh: 7

How did COc1ccc(CNC(=O)C2CCCN(S(=O)(=O)c3ccc4c(c3)C(C)(C)C(=O)N4C)C2)cc1 (stereo not given) do in these assays?
PABP1 MLLE inh: 9; GRK2 aptamer HTS: 0; eIF4H inh: -2; PABP polyA inh: 2

How did Cc1cc(NC(=O)CCc2ccccc2)c([N+](=O)[O-])cc1C do in these assays?
PABP1 MLLE inh: -4; GRK2 aptamer HTS: 2; eIF4H inh: -8; PERK inh: -1; PABP polyA inh: 45

How did CCc1ccc(Nc2nc(C)cc(C)n2)cc1 do in these assays?
PABP1 MLLE inh: -7; GRK2 aptamer HTS: 0; eIF4H inh: -6; PABP polyA inh: -2

Results for CC1(C)CC(=O)C=C(c2ccc(COC(=O)c3cccc(C(F)(F)F)c3)cc2)C1=O ?
PABP1 MLLE inh: 6

How did COc1ccccc1NC(C)=[N+](C)CCNS(=O)(=O)c1ccc(Cl)cc1 do in these assays?
PABP1 MLLE inh: -29; GRK2 aptamer HTS: 9; eIF4H inh: 0; PABP polyA inh: 74*

Source: PubChem BioAssay (several laboratories)
